# Laboratory results from article PMC4336329 (PLoS ONE, 2015).
# The whole screen tested about 310,000 compounds, of which about 14,000 (4.5%) showed an effect of 50% or more. The effect is printed as a negative number. The sample holds strong results, similar compounds and a random draw of the others, so the mix is not that of the screen.
# Biological target: human ether-à-go-go-related gene (hERG) potassium channel (human, UniProt Q12809)
# Assay: primary screen, population patch clamp on CHO cells stably expressing hERG; higher = less effect of the substance
# 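Further: peak tail current of the secondary pulse compared with the same well before compound.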
# human ether-à-go-go-related gene (hERG) potassium channel, sequence (Q12809 whole entry, looked up): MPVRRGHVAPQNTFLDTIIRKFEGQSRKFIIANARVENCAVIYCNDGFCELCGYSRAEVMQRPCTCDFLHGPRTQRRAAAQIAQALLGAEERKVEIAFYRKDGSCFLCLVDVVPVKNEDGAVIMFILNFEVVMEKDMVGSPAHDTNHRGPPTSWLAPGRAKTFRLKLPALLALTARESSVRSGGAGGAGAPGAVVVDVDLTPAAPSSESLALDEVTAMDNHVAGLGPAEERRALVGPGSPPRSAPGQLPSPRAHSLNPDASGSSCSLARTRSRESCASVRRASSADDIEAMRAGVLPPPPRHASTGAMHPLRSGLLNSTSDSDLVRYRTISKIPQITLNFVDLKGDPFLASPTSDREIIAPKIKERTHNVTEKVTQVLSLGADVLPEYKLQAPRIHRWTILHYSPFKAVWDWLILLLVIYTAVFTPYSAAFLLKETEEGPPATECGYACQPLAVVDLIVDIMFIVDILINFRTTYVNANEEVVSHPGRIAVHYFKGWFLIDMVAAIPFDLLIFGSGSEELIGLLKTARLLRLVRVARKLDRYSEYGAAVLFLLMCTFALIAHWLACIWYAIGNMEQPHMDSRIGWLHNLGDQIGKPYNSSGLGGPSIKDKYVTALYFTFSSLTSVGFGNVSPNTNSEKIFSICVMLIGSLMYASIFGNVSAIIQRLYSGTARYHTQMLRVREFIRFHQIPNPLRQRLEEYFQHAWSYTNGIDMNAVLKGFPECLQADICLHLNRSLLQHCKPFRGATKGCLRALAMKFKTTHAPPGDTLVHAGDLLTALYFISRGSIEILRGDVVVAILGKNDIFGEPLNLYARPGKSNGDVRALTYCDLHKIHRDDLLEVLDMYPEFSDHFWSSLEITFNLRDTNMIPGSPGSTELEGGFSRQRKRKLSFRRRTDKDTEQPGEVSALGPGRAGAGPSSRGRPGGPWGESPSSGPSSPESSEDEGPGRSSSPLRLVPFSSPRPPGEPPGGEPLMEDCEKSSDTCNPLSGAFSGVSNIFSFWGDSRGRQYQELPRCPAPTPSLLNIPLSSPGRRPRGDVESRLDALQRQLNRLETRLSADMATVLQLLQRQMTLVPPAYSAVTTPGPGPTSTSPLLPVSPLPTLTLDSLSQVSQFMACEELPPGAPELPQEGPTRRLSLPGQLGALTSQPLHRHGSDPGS
row,Structure (SMILES),"hERG current change (%, negative = inhibition) at 10uM [%]"
1,COCCCNC(=S)N1CCN(c2nc(-c3ccccc3)cs2)CC1,-5.55
2,Cc1ccc(S(=O)(=O)CC(=O)N2CCN(c3ccccc3F)CC2)cc1,-16.8
3,O=C(CSc1nc2ccccc2c(=O)n1-c1ccccc1Cl)Nc1cccc(S(=O)(=O)N2CCOCC2)c1,-6.76
4,O=C(c1cccc(S(=O)(=O)N2CCOCC2)c1)N(Cc1nnc(-c2ccccc2Cl)o1)C1CC1,-24.9
5,CC1CCCCN1CCNC(=O)c1ccc2c(=O)n(CCc3ccccc3)c(=O)[nH]c2c1 (stereo not drawn),-38.7
6,CCOC(=O)N1CCN(c2ccc([N+](=O)[O-])cc2)CC1,-59.4
7,O=C(c1ccc([N+](=O)[O-])cc1)N1CCN=C1SCc1ccccc1,-72.2
8,COc1ccc(C(=O)N/C(=C\c2ccco2)C(=O)NCCN2CCOCC2)cc1,8.33
9,Cc1csc(NC(=O)CSc2nncn2C)n1,19
10,COc1ccccc1C(=O)C1CCCN(C(=O)c2cc(CC(C)C)nc(C)n2)C1 (stereo not drawn),-60.5
11,O=C(CCN=C1NS(=O)(=O)c2ccccc21)OCC(=O)c1ccc(F)c(F)c1,11
12,COC(=O)C1=C(C(=O)OC)[C@@H]2N(C)c3ccc(OC)cc3[C@@]23C[C@@H](C(=O)OC)N(C(=O)CC(C)C)C3=N1,-14.9
13,COc1ccccc1N(CC(=O)NC(C)(C)C)C(=O)CCC(=O)Nc1nccs1,-36.5
14,O=C(NCCN1C(=O)S/C(=C\c2cccnc2)C1=O)c1ccc(S(=O)(=O)N2CCCC2)cc1,-11.3
15,CC1(C)Cc2c(C#N)c(NCCc3ccccc3)nc(-c3ccco3)c2CO1,12.5
16,O=C(CN1C(=O)NC2(CCCC2)C1=O)N1CCN(S(=O)(=O)c2cccc(F)c2)CC1,22.2
17,CCCCNC(=O)CCSc1ccc(C)cc1,-2.9
18,CN1CCN(C(=O)c2cc3c(s2)-c2ccccc2S(=O)(=O)C3)CC1,4.14
19,CN(C)CCCN(C(=O)c1ccc(S(=O)(=O)N(C)C2CCCCC2)cc1)c1nc2ccc(Br)cc2s1.Cl,2.39
20,Cc1noc(C)c1C(=O)OCC(=O)c1cc(C)n(Cc2ccccc2Cl)c1C,-7.65
21,Cc1ccc(NC(=O)[C@H](Cc2ccccc2)NC(=O)C2CCNCC2)cc1,5.64
22,COc1ccc(CCNC(=O)Cn2c(=O)n(CC3CCCO3)c(=O)c3ccccc32)cc1OC (stereo not drawn),-0.738

row,Structure (SMILES),"hERG current change (%, negative = inhibition) at 10uM [%]"
1,COc1ccc(CCNC2CCc3ccccc3C2)cc1 (stereo not drawn),-56
2,CCCCn1c(N)c(N(CCC(C)C)C(=O)C(C)N2C(=O)c3ccccc3C2=O)c(=O)[nH]c1=O (stereo not drawn),8.31
3,Cc1cc(NC(=O)CCC(=O)N(Cc2ccco2)C(C(=O)NC2CCCCC2)c2cccs2)no1 (stereo not drawn),-20.9
4,CCN(c1ccccc1)S(=O)(=O)c1ccc(C(=O)N(C)CCc2ccc(OC)c(OC)c2)cc1,-13.8
5,COc1ccccc1N1CCN(C(=O)CCN2C(=O)c3cccc4cccc(c34)C2=O)CC1,15.5
6,Nc1ccc(C(=O)N2CCN(S(=O)(=O)c3ccc(Cl)cc3)CC2)cc1[N+](=O)[O-],-46.1
7,O=S(=O)(Nc1ccc(O)cc1)c1cccc2cccnc12,10.2
8,Cc1cc(Br)ccc1NC(=O)CNC(=O)c1ccc(-n2cncn2)c([N+](=O)[O-])c1,-59.9
9,Nn1c(SCC(=O)NCC2CCCO2)nnc1-c1ccc(OC(F)F)cc1 (stereo not drawn),-68.5
10,CCOc1ccc(C(=O)c2cccs2)cc1,-6.82
11,CCN(Cc1ccccc1)C(=O)c1cccc(S(=O)(=O)N2CCN(Cc3ccccc3)CC2)c1,-19.6
12,CCC(C)N(C(=O)COc1ccccc1C(=O)NCc1ccccc1)C1CCS(=O)(=O)C1 (stereo not drawn),-39.2
13,CCC1CCCCN1CCCNC(=O)Cn1ncn2nc(-c3ccc(OC)cc3)cc2c1=O (stereo not drawn),-42.1
14,CC1CN(CCc2ccccc2)c2nc3c(c(=O)n(C)c(=O)n3C)n2C1 (stereo not drawn),-33.9
15,CCN(CC)c1ccccc1,12.7
16,CCn1c(SCC(=O)c2ccc3ccccc3c2)nnc1-c1cccs1,-8.29
17,COc1ccc(CCN=C(N)NS(=O)(=O)c2cc(F)ccc2F)cc1,-17.2
18,CCOc1ccc(C(=O)Nc2nc(C)cc(C)n2)cc1[N+](=O)[O-],-49.6
19,CC(=O)Nc1ccc(S(=O)(=O)N2CCN=C2SCc2ccc(C)cc2)cc1,-12
20,O=C(C1CCN(c2nc(-c3ccccc3)nc3c2CCC3)CC1)N1CCCC1,-35.8
21,CNC(=O)NC(=O)COC(=O)c1ccc(-n2c(C)ccc2C)cc1,-7.41
22,CC(=O)c1ccc(N2CCN(C(=O)CN3C(=O)NC4(CCCCC4)C3=O)CC2)c(F)c1,0.416

row,Structure (SMILES),"hERG current change (%, negative = inhibition) at 10uM [%]"
1,CCOC(=O)c1c(C)c(C(=O)Nc2ccc(N(C)C)cc2)c(C)n1CC,-1.83
2,COc1cc(CNCCN(C)C)c(Br)cc1OCC(=O)NCc1ccccc1,-29.2
3,COc1ccc(-c2nc(CN3CCN(c4cc(C)nc(C)c4)CC3)c(C)o2)c2ccccc12,-73.6
4,CC(=O)Nc1ccc([N+](=O)[O-])cn1,24.4
5,C/C(=N\NC(=S)Nc1cccc(C)c1)c1ccco1,-6.35
6,COc1cc(CN2CCN(Cc3ccccc3C(F)(F)F)CC2)cc(OC)c1OC.O=C(O)C(=O)O,-8.28
7,O=C(NCCO)/C(=C/c1ccc2c(c1)OCO2)NC(=O)c1ccc(Br)cc1,-69.5
8,CCOC(=O)N1CCC(Nc2c(N3CCN(c4cc(Cl)ccc4C)CC3)c(=O)c2=O)CC1,-80.4
9,CCOC(=O)C(=O)N=Nc1c(O)n(C)c2ccccc12,18.9
10,N#Cc1cc(Oc2ccc(Cl)cc2)c(N2CCOCC2)cc1C#N,-1.79
11,COCc1cc(C)nc2sc(C(=O)Nc3ccc(OC)cc3)c(N)c12,12.5
12,CCOC(=O)c1oc2ccccc2c1CN1CCOCC1.Cl,-4.56
13,CCOc1ccccc1OCCC(=O)OCC(=O)Nc1c(C)nn(-c2ccccc2)c1C,1.41
14,COc1ccc(NC(=O)N[C@@H](CCSC)C(=O)O)cc1OC,-0.994
15,c1coc(CNc2ncnc3c2oc2ccccc23)c1,-22.1
16,COc1ccccc1OCCn1c(C)c(C=O)c2ccccc21,-2.11
17,Cc1ccnc(NC(=O)c2cccc(S(=O)(=O)N3CCCc4ccccc43)c2)c1,-1.95
18,CN(Cc1ccc(F)cc1)C(=O)c1cccc(S(=O)(=O)N2CCN(c3ccccc3)CC2)c1,-19.9
19,COCCn1c(=N)c(C(=O)NCc2ccco2)cc2c(=O)n3cc(C)ccc3nc21,-82.1
20,O=C(NCc1cccnc1)/C(=C/c1ccco1)NC(=O)c1ccccc1,-58.6
21,O=C(OCCCN1CCCCC1)c1ccc(O)cc1,-54.6
22,Cc1cc(=O)[nH]c(SCC(=O)N(CCC#N)c2ccccc2)c1C#N,15.3

row,Structure (SMILES),"hERG current change (%, negative = inhibition) at 10uM [%]"
1,Cc1ccc(S(=O)(=O)N2CCN(c3ccc([N+](=O)[O-])c4cccnc34)CC2)cc1,-9.52
2,CCC(=O)Nc1sc2c(c1C(=O)OC)CCN(Cc1ccccc1)C2.Cl,-62.9
3,Nc1c(Cl)cc(C2=NCCn3c2c2ccc(C(F)(F)F)cc2[n+]3[O-])cc1Cl,-26.1
4,C/C=C/c1ccc(OCCCCN(C)Cc2ccccc2)c(OC)c1.O=C(O)C(=O)O,-79.4
5,COc1ccc(CN(Cc2cccnc2)C(=S)NCCc2ccccc2)cc1OC.O=C(O)C(=O)O,-50.5
6,CC1CCCC(C)N1CC(O)COCc1ccccc1F.Cl (stereo not drawn),13.2
7,C=CCOC(=O)/C(=C\c1cccc2ccccc12)NC(=O)c1ccccc1,-9.44
8,O=C(N/C(=C/c1ccc(Br)cc1)C(=O)N1CCOCC1)c1cccs1,-5.65
9,O=C(O)C(=O)O.O=C(c1ccccc1)N1CCN(Cc2ccccc2)CC1,-9.23
10,CC1CC(C)CN(CCCNC(=O)CN2C(=O)c3cccnc3Oc3ccc(Cl)cc32)C1 (stereo not drawn),-30.7
11,CCCCCCN1C=C/C(=C\C=C(C#N)C#N)c2ccccc21,-37.4
12,CC(C)CCN(Cc1ccco1)S(=O)(=O)c1ccc(-c2ccc(=O)[nH]n2)s1,-0.664
13,O=C(O)C1CC(=O)N(CCc2ccc(F)cc2)C1 (stereo not drawn),-8.39
14,CC1CCN(c2ccc3nnc(CCC(=O)NCCCOC(C)C)n3n2)CC1,2.68
15,NC(=S)N/N=C1\CC(c2ccc3c(c2)OCCO3)Oc2ccc(F)cc21 (stereo not drawn),12.9
16,CCNCC(O)c1cccc(O)c1 (stereo not drawn),20.8
17,Cc1ccc(N2C(=O)C3CC(c4ccccc4)=C4C5C=CC(C6C(=O)N(c7ccc(C)cc7)C(=O)C56)C4C3C2=O)cc1 (stereo not drawn),-73.6
18,Cc1ccc(CNC(=O)CSc2nc3ccccc3c(=O)n2CCCO)cc1,-73
19,COCCN(CC(=O)NCc1ccc(OC)cc1)C(=O)CCC(=O)Nc1nccs1,-8.1
20,COc1ccc(S(=O)(=O)N2CCN(c3nc(C)cc(C)n3)CC2)cc1,2.96
21,O=C(Nc1ccccc1)c1cc(-c2ccccc2Cl)no1,-4.91
